Test results from PubChem BioAssay AID489012 (National Center for Advancing Translational Sciences (NCATS), 2010).
Records with an inconclusive call do not appear. Values without a mark were called inactive. Calls of active or inactive are those of the source. Calls come from the whole dose curve; as a rule, active = well fitted activation curve with a large enough effect; inconclusive = small, poorly fitted or top-dose-only effect; inactive = no such curve, though single readings can be large or run the other way.

These compounds were tested against Relaxin receptor 1 (Homo sapiens) (UniProt Q9HBX9) (assay: qHTS Assay for Agonists of the Relaxin Receptor RXFP1: RXFP1 Hit Validation). Conditions: HEK293T-RXFP1 cAMP TR-FRET, 30 min; series mostly up to 115 µM; activation: at the top concentration.
Note: nearly all actives have a fitted effect of over 65% in size.
Potency is the fitted concentration of half-maximal effect.
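Throughout, for activation: cAMP rise lowers the TR-FRET signal in lysed cells with PDE4 inhibitor present; 0% = buffer-only basal and 100% = 29 nM porcine relaxin.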

Chain of Relaxin receptor 1 (Homo sapiens) (Q9HBX9 whole entry, looked up): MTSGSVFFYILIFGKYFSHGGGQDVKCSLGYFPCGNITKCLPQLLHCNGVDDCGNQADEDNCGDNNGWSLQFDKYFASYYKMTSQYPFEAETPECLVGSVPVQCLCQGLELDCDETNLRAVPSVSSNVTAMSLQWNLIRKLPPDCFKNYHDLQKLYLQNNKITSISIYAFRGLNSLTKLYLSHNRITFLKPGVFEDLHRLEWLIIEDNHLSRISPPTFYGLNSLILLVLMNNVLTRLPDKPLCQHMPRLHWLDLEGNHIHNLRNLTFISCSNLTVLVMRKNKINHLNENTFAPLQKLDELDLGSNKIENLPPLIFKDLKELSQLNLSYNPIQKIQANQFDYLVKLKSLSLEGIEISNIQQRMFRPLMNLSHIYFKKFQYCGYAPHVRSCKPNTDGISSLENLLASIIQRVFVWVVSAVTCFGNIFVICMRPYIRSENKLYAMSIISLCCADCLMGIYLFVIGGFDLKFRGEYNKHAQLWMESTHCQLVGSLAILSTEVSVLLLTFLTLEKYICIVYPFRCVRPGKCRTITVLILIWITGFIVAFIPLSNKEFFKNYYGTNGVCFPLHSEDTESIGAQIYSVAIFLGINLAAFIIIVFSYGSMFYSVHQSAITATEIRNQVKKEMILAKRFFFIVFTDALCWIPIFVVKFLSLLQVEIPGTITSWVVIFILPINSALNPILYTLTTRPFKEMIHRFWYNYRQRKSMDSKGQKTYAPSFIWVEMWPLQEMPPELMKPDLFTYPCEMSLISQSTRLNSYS

SMILES | activation | Potency
COC(=O)c1c(N2C(=O)CC(Sc3ncccc3C(=O)O)C2=O)sc(C)c1C (stereo not given) | -8.76% | –
O=C(O)CCNc1ccc(NCCC(=O)O)c2c1C(=O)c1ccccc1C2=O | -0.904% | –
COc1ccc(/C=C2/SC(=O)N(CC(=O)Nc3cc(C)on3)C2=O)cc1OC | -68% | –
COC(=O)c1c(NC(=O)c2cccc(N3C(=O)CCC3=O)c2)sc2c1CCN(C(C)=O)C2 | 28.6% | –
CCOC(=O)CNC(=O)CSc1ccc2nnc(-c3cccnc3)n2n1 | -30% | –
COc1ccc(CCn2c(=N)c(C(=O)NCC3CCCO3)cc3c(=O)n4cccc(C)c4nc32)cc1 (stereo not given) | 20.5% | –
CCN(CC)S(=O)(=O)c1cccc(N=Nc2c(O)c3ccccc3oc2=O)c1 | – | 21.9 µM (active)
O=C(Nc1ccc(Cl)cc1)Nc1ccccc1Sc1ncc([N+](=O)[O-])s1 | 7.1% | –
CN(CC(=O)Nc1ccccc1Cl)C(=O)COC(=O)Cc1c(F)cccc1Cl | 0.353% [at 45 µM] | –
Cc1ccccc1OCC(=O)Nc1sc(C(=O)Nc2cccc(C)c2C)c(C)c1C#N | – | 6.15 µM (active)
Cc1cc(C(=O)COC(=O)Cn2cnc3c2c(=O)n(C)c(=O)n3C)c(C)n1C | – | 30.9 µM (active)
O=C(Nc1ccccc1C(=O)Nc1ccccc1)c1ccco1 | -9.11% [at 125 µM] | –
CCc1nnc(NC(=O)CSc2nc(C)nc3c2c(=O)n(C)c(=O)n3C)s1 | – | 17.3 µM (active)
COc1ccc(S(=O)(=O)Nc2ccccn2)c(C)c1C | 1.99% [at 45 µM] | –
O=C(CSc1ccc2nnc(-c3ccncc3)n2n1)NCC1CCCO1 (stereo not given) | 27% | –
Cc1ccc(CNC(=O)CCc2nnc3ccc(N4CCC5(CC4)OCCO5)nn23)cc1 | 25.6% | –
Cc1cccc(NC(=O)c2ccccc2NC(=O)C2CCCCC2)c1C | -1.94% [at 125 µM] | –
CN(C)c1ccc(NC(=O)C2C3C=CC(C3)C2C(=O)O)cc1 (stereo not given) | -7.21% | –

SMILES | activation | Potency
CC(C(=O)Nc1cccnc1)n1cc([N+](=O)[O-])cn1 (stereo not given) | 25.3% | –
Cc1cc(C)n(C(=O)CCCn2cc([N+](=O)[O-])cn2)n1 | 28% | –
CC1CCN(S(=O)(=O)c2ccc3nc(N4CCN(c5ccccc5)CC4)ccc3c2)CC1 | – | 12.3 µM (active)
Cn1c(N)c(C(=O)CSc2nnc(NC3CCCCC3)s2)c(=O)n(C)c1=O | -27% | –
NC(=O)c1ccccc1NC(=O)CC12CC3CC(CC(C3)C1)C2 | -7.81% [at 125 µM] | –
COCCNC(=O)C(OC(=O)c1nsc(Cl)c1Cl)C(C)C (stereo not given) | 24.3% | –
Cn1c(N)c(C(=O)CSc2nn(-c3ccc(F)cc3)c(=S)s2)c(=O)n(C)c1=O | – | 21.8 µM (active)
CCOC(=O)c1sc(=NC(=O)c2ccc(S(=O)(=O)N(C)c3ccccc3)cc2)n(C)c1C | – | 19.4 µM (active)
COc1ccc(CNC(=O)CN2C(=O)NC(C)(c3cccc(Br)c3)C2=O)cc1 (stereo not given) | -2.25% | –
CN1CCN(C(=O)CCc2nnc3ccc(N4CCC5(CC4)OCCO5)nn23)CC1 | 19% | –
O=C(O)c1cccc(CSc2nnc(Cc3ccccc3)o2)c1 | 3.18% [at 45 µM] | –
CCC(=O)Nc1ccc(-n2nnnc2SCC(=O)NNC(=O)c2ccco2)cc1 | -4.13% | –
CCOC(=O)/C(C#N)=C/c1c(N2CCN(CC)CC2)nc2c(C)cccn2c1=O | 23.8% | –
COc1cc(Cl)c(C)cc1NC(=O)c1ccc2c(c1)OCO2 | -3.24% [at 45 µM] | –
O=c1oc2cc(O)c(Cl)cc2c2ccccc12 | – | 6.9 µM (active)
CC(=O)C1C(c2ccccc2)c2c(noc2C)CC1(C)O (stereo not given) | -2.95% | –
CCOc1ccc2cc(C#N)c(SCC(=O)NC(C)CC)nc2c1 (stereo not given) | – | 4.88 µM (active)
